The assay can be described thus: differential killing of epithelial or mesenchymal cells, primary screen, imaging, PC-3E GFP, TEM4-18 mCherry, co-culture (AID 1345086).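 On all read-outs here: cells exposed to compound for 72 h before imaging.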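 On red/green cell ratio (normalised): normalised mesenchymal count divided by normalised epithelial count so high means epithelial killing.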 Particulars: imaging cell counts, at 1 µM; for red/green cell ratio (normalised): actives lie on both sides, counts scaled to control wells, 1 = unselective.
[1] abbreviates: measured here: epithelial PC-3E GFP cell survival.
The mark [2] stands for this setting: measured here: mesenchymal TEM4-18 mCherry cell survival.

Where “and” joins values, the source holds several entries; their conditions need not be identical. Equal entries are not always repeated. Calls of active or inactive are those of the source.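 How the source made its calls: active means compounds killing one labelled cell type while sparing the other, by normalised counts and ratio limits, not self-fluorescent; inactive means the rest.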

As for `CCN(CC)CCNc1ccc(CO)c2sc3ccccc3c(=O)c12`, the red/green cell ratio (normalised) is 1.17 (inactive). In addition, the normalised cell number under setting [1] is 0.63. Under setting [2], this compound returned a normalised cell number of 0.74.
`O=C(O)c1ccccc1Nc1cccc(C(F)(F)F)c1`: the red/green cell ratio (normalised) is 0.85 (inactive). Under setting [1], the normalised cell number was determined as 1.18. This compound gave a normalised cell number under setting [2] of 1.
The corresponding values for `O=C(O)c1ccc(S(=O)(=O)N(Cl)Cl)cc1` are 0.95 (inactive), 1.13 and 1.08.
Regarding `Cc1cc(=O)n(-c2ccccc2)n1C`, the red/green cell ratio (normalised) is 1.02 (inactive). Also, the normalised cell number under setting [1] was 1.24. This compound also registered a normalised cell number under setting [2] of 1.26.
The like results for `O=C(O)CCCCC1CCSS1` (stereo not drawn) were, in that order, 0.99 (inactive), 0.91 and 0.9.
Turning to `CCN(CC)CCNC(=O)COc1ccc(OC)cc1`, the red/green cell ratio (normalised) is 1.07 (inactive). Under setting [1], the normalised cell number was found to be 1.11. Under setting [2], this compound yielded a normalised cell number of 1.18.
The corresponding values for `CCCCN(CCCC)CCCOC(=O)c1ccc(N)cc1` are 1.16 (inactive), 1.04 and 1.2.
Consider `C[C@H](N)[C@H](O)c1cccc(O)c1`, for which the red/green cell ratio (normalised) was 1.4 (inactive). Under setting [1], this compound yielded a normalised cell number of 0.79. Moreover, the normalised cell number under setting [2] was determined as 1.1.
Consider `Cc1cc(O)cc(C)c1Cl`, for which the red/green cell ratio (normalised) was 1.31 (inactive). The compound also displayed a normalised cell number under setting [1] of 0.7. In addition, the normalised cell number under setting [2] worked out at 0.93.
Take `CN(C)[C@@H]1C(=O)C(C(N)=O)=C(O)[C@@]2(O)C(=O)C3=C(O)c4c(O)ccc(Cl)c4[C@@H](O)[C@H]3C[C@@H]12`: the red/green cell ratio (normalised) is 0.96 (inactive) and 1.05 (inactive). In addition, under setting [1], the normalised cell number is 1.09 and 1.32. The normalised cell number under setting [2] was 1.05 and 1.38.
Turning to `COc1cc(NS(=O)(=O)c2ccc(N)cc2)ncn1`, the red/green cell ratio (normalised) is 1.16 (inactive). Also, under setting [1], the normalised cell number amounted to 0.74. Under setting [2], this compound displayed a normalised cell number of 0.86.
The like results for `CCCc1ncc(C[n+]2ccccc2C)c(N)n1` were, in that order, 0.95 (inactive), 1.35 and 1.28.
The corresponding values for `CC(Cc1cccc(C(F)(F)F)c1)NCCOC(=O)c1ccccc1` (stereo not drawn) are 0.76 (inactive), 1.26 and 0.95.
The corresponding values for `NC(Cc1ccc(Cl)cc1)C(=O)O` (stereo not drawn) are 1.13 (inactive), 0.99 and 1.12.
Consider `Nc1nccs1`, for which the red/green cell ratio (normalised) is 0.78 (inactive). The normalised cell number under setting [1] was found to be 1.25. In addition, under setting [2], the normalised cell number stood at 0.98.
On to `CCN(CC)C(=O)c1cccc(C)c1`, for which the red/green cell ratio (normalised) was 1.18 (inactive). In addition, the normalised cell number under setting [1] came to 1. For the same compound, under setting [2], the normalised cell number amounted to 1.19.
Take `CNC1(C)C2CCC(C2)C1(C)C` (stereo not drawn): the red/green cell ratio (normalised) is 0.89 (inactive). The normalised cell number under setting [1] is 1.09. Under setting [2], this compound yielded a normalised cell number of 0.97.
The corresponding values for `CCCCc1nc(Cl)c(CO)n1Cc1ccc(-c2ccccc2-c2nn[nH]n2)cc1` are 1.09 (inactive), 1.34 and 1.46.
Regarding `C[N+](C)(C)CCOC(N)=O`, the red/green cell ratio (normalised) was 1.21 (inactive). Under setting [1], the normalised cell number was found to be 0.85. Besides, the normalised cell number under setting [2] turned out to be 1.03.
The like results for `O=C1c2cccc(O)c2C(=O)c2c(O)cccc21` were, in that order, 1.24 (inactive), 1.22 and 1.51.
The like results for `NC(N)=NCCN1CCCCCCC1` were, in that order, 1.06 (inactive), 1.17 and 1.23.
The corresponding values for `Cc1ccc(C(=O)c2ccc(CC(=O)O)n2C)cc1` are 0.9 (inactive), 1.11 and 1.
`CC(C)N=C(N)/N=C(\N)Nc1ccc(Cl)cc1`: the red/green cell ratio (normalised) is 1.08 (inactive). In addition, the normalised cell number under setting [1] came to 1.11. Further, the normalised cell number under setting [2] came out at 1.2.
Turning to `Cc1ccc2c(Cl)cc(Cl)c(O)c2n1`, the red/green cell ratio (normalised) was 0.8 (inactive). Moreover, the normalised cell number under setting [1] turned out to be 1.22. Under setting [2], this compound registered a normalised cell number of 0.98.
The like results for `NCCCC(=O)O` were, in that order, 0.83 (inactive), 1.17 and 0.97.
Turning to `Cc1[nH]c(C)c(Cl)c(=O)c1Cl`, the red/green cell ratio (normalised) was 0.99 (inactive). The compound also displayed a normalised cell number under setting [1] of 1. Also, under setting [2], the normalised cell number was found to be 0.99.
The corresponding values for `CN1Cc2c(N)cccc2C(c2ccccc2)C1` (stereo not drawn) are 0.78 (inactive), 1.16 and 0.9.
As for `CN(C)CCOC(=O)C(c1ccccc1)C1(O)CCCC1` (stereo not drawn), the red/green cell ratio (normalised) is 1.07 (inactive). The same compound registered a normalised cell number under setting [1] of 1.42. This compound came in with a normalised cell number under setting [2] of 1.52.
In the case of `Cc1cc(-c2ccccc2)nnc1NCCN1CCOCC1`, the red/green cell ratio (normalised) is 1.08 (inactive). Under setting [1], this compound came in with a normalised cell number of 1.01. Besides, under setting [2], the normalised cell number was found to be 1.08.
Take `CCN(CC)CCOC(=O)C(Cc1cccc2ccccc12)CC1CCCO1` (stereo not drawn): the red/green cell ratio (normalised) was 1.07 (inactive). Further, the normalised cell number under setting [1] amounted to 0.99. Moreover, the normalised cell number under setting [2] came out at 1.06.
In the case of `CC(N)CCCC(C)(C)O` (stereo not drawn), the red/green cell ratio (normalised) is 0.95 (inactive). The normalised cell number under setting [1] came out at 0.99. Further, under setting [2], the normalised cell number came out at 0.93.
The like results for `O=C(OCC(O)CO)c1ccccc1Nc1ccnc2cc(Cl)ccc12` (stereo not drawn) were, in that order, 0.94 (inactive), 0.84 and 0.79.
The like results for `O=C1OC(c2ccc(O)cc2)(c2ccc(O)cc2)c2ccccc21` were, in that order, 1.12 (inactive), 0.94 and 1.05.
Regarding `CC(=O)NCCCCCC(=O)O`, the red/green cell ratio (normalised) was 0.96 (inactive). Under setting [1], this compound came in with a normalised cell number of 0.98. Under setting [2], this compound came in with a normalised cell number of 0.95.
The like results for `Oc1c(I)cc(I)c2cccnc12` were, in that order, 1.31 (inactive), 1.01 and 1.32.
The like results for `CC(C(=O)O)c1ccc(C(=O)c2cccs2)cc1` (stereo not drawn) were, in that order, 1.06 (inactive), 0.96 and 1.02.
For `Nc1ccc(S(=O)(=O)Nc2cnc3ccccc3n2)cc1`, the red/green cell ratio (normalised) was 1.03 (inactive). In addition, the normalised cell number under setting [1] is 1.09. Besides, the normalised cell number under setting [2] stood at 1.11.
The corresponding values for `Cc1cc(C(C)(C)C)c(O)c(C(C)(C)C)c1` are 0.93 (inactive), 1.01 and 0.94.
Regarding `CC(C)(Oc1ccc(CCNC(=O)c2ccc(Cl)cc2)cc1)C(=O)O`, the red/green cell ratio (normalised) was 1.21 (inactive). Also, under setting [1], the normalised cell number was 1.03. Under setting [2], this compound showed a normalised cell number of 1.25.
`CC(=O)Nc1ccccc1`: the red/green cell ratio (normalised) was 1.11 (inactive). Besides, under setting [1], the normalised cell number was 1.06. Moreover, under setting [2], the normalised cell number stood at 1.18.
As for `O=C(O)CCCCCCCC(=O)O`, the red/green cell ratio (normalised) is 0.99 (inactive). Moreover, the normalised cell number under setting [1] is 1.08. The same compound showed a normalised cell number under setting [2] of 1.07.

(Values after PubChem BioAssay.)
